For 94 molecules, inhibition results are on record in PubChem BioAssay AID1430 (University of Pittsburgh Molecular Library Screening Center, 2008).

In all, about 220,000 compounds went through this assay and about 240 (0.11%) were called active. This is one part of a sample in which actives are shown more often than they occur. Values without a mark were called inactive.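 How the source made its calls: active means inhibition of 50% or more in the single-dose primary screen; inactive means inhibition below 50%.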

As a reminder, the inhibition is the drop in the measured response relative to a control, in per cent.

The test system of this test is hexokinase 1 [Trypanosoma brucei]. The test can be described thus: TbHK1 enzyme activity blockers – biochemical, G6PDH-coupled NADH absorbance, MLSCN library, primary screen (AID 1430). The following applies: recombinant TbHK1, G6PDH-coupled NADH A340; at 10 µM; stronger effect = higher value.
As to `S=c1nccc(-c2cc(Cl)sc2Cl)[nH]1`, the inhibition was -7.08%. With `O=C(NCCc1ccccc1)C1CCC(Cn2c(=O)c3ccccc3n(Cc3cccnc3)c2=O)CC1` (centres undefined), the inhibition was -9.56%. To `O=C(Cn1c(N2CCN(C/C=C/c3ccccc3)CC2)nc2ccccc21)c1ccccc1` belongs -2.21%; to `CC(C)COC(=O)n1c(=O)oc2ccc(S(=O)(=O)N3CCCCC3)cc21`, -6.57%.

As for `CSc1nnnn1-c1c(C)cc(C)cc1C`, the inhibition was -0.934%. As to `CN(CC#CCC(c1ccccc1)c1ccccc1)C(C)(C)C`, the inhibition was -4.21%. `Cc1cc(C(=O)N/N=C/c2cc([N+](=O)[O-])cc(C)c2O)n[nH]1`: the inhibition was 1.39%. For `Cc1[nH]n(C)c(=O)c1N=Nc1ccc(S(C)(=O)=O)cc1`, the inhibition was -42.5%. Turning to `CCCc1nc(-c2cc3cc(C)ccc3[nH]c2=O)no1`, the inhibition is -10.1%. For `O=C(O)c1ccc(N=NN2CCOCC2)cc1` the value was 11.7%; for `CCOC(=O)C(=O)Nc1nc(-c2ccccc2)c(CC)s1`, -8.25%.

For `O=C(O)COc1ccc(/C=N/O)cc1Br`, the inhibition was 6.57%. To `O=c1c(-c2ccccc2)cnc2n1CCS2` belongs -3.12%. As for `CCc1cccc2c3c([nH]c12)C(CC)(CC(=O)O)OCC3` (centres undefined), the inhibition was -3.41%.

As to `O=C(Nc1ccc(S(=O)(=O)N2CCOCC2)cc1)c1ccc2ncsc2c1`, the inhibition is -11%. For `N#C/C(C(=S)Nc1ccccc1)=C1/NN=C(N2CCOCC2)N1c1ccccc1` the value was -22%; for `CN(C)c1ccc(C=C2C(=O)OC3(CCCC3)OC2=O)cc1`, -24.4%; for `COc1cc(Cl)c(C)cc1NC(=O)[C@@H]1CCCN1C(=O)c1cccs1`, -2.99%. Turning to `Cc1c(Cl)c([N+](=O)[O-])nn1Cc1ccc(C(=O)N/N=C\c2cc(Cl)ccc2O)o1`, the inhibition is 0.728%. Regarding `C=CCN1C=C2C(=O)C(C)(OC(=O)CCc3ccccc3)C(=O)C=C2C=C1c1ccc(C#N)cc1` (centres undefined), the inhibition is -9.51%.

Turning to `CCOC(=O)N1CCC(C(N)=O)CC1`, the inhibition is 4.5%.

In the case of `Cc1ccc(NC(=O)Cn2c(=O)n(CCC(=O)NC3CCN(Cc4ccccc4)CC3)c(=O)c3ccccc32)cc1`, the inhibition was 1.82%. As to `Cc1ccc2[nH]c(C)c(CCNC(=O)NC3CCCCC3)c2c1`, the inhibition was -1.75%. For `Cn1cc(/C=C/C(=O)N2CCCC(C(=O)c3ccc(C(F)(F)F)cc3)C2)cn1` (centres undefined), the inhibition is -9.79%. `COc1cccc(/C=N/Nc2ncc(C(F)(F)F)cc2Cl)c1O`: the inhibition was 73.5% (active). As to `O=C(c1ccncc1)c1ccc([N+](=O)[O-])cc1`, the inhibition was -1.97%.

For the molecule `O=C(NCCN1CCOCC1)c1cc(Sc2cccc(Cl)c2)nc2ccccc12`, the inhibition is -12.6%. As for `O=C(NC(=S)Nc1cc(C(F)(F)F)ccc1N1CCOCC1)c1ccc(-c2cccc(Cl)c2)o1`, the inhibition is -33.5%. In the case of `Nc1nnnn1/N=C/c1cc([N+](=O)[O-])ccc1O`, the inhibition was -31.3%. Regarding `Cc1cccc(OC(=O)c2sc3ncn(C)c(=O)c3c2C)c1`, the inhibition is 2%. As to `CC1CCCN(C(=O)c2ccc3c(c2)C(=O)N(CCC2=CCCCC2)C3=O)C1` (centres undefined), the inhibition was 9.11%. In the case of `C/C(=N\Nc1cccc(C(=O)O)c1)c1ccc2c(c1)Nc1ccccc1S2`, the inhibition is -4.39%.

For the molecule `S=C(NCc1ccc2c(c1)OCO2)NCc1ccco1`, the inhibition was -4.45%.

For the molecule `O=C(/C=C/c1ccccc1)Oc1coc(CSc2ncccn2)cc1=O`, the inhibition was -1.22%. Consider `CC(=O)Nc1ccc(Nc2c([N+](=O)[O-])cc(S(C)(=O)=O)cc2[N+](=O)[O-])cc1`, for which the inhibition was -2.68%. As for `COc1ccccc1NC(=O)CC(NCCN(C)C)C(=O)O` (centres undefined), the inhibition is -1.3%. For `O=C(COC(=O)/C=C/c1cn(-c2ccccc2)nc1-c1cccnc1)Nc1ccc(Cl)cc1Cl` the value was -3.93%; for `CC1(C)CC(=O)C=C(NCCN2CCNCC2)C1`, -12.2%. For `O=C(Cn1cnc([N+](=O)[O-])n1)NCCc1ccccc1`, the inhibition was -4.47%. For `CCOc1ccccc1C(=O)NC1CC2CCCC(C1)N2Cc1ccccc1` (centres undefined) the value was 3.91%. Consider `COc1ccc(NS(=O)(=O)c2cc(NC(=O)CC(=O)c3ccc([N+](=O)[O-])cc3)ccc2C)cc1`, for which the inhibition was -3.8%.

As to `Cc1ccc(Cl)c(OCC(=O)NN2CCN(C)CC2)c1`, the inhibition was -3.39%. Turning to `O=C(Nc1cccc2c1N(C(=O)c1ccco1)CCC2)c1ccco1`, the inhibition was -6.72%. As for `CN(C)CCCO/N=C(\c1ccccc1)c1ccncc1`, the inhibition was -6.34%. In the case of `O=C(O)c1cccnc1NC1CCCC1`, the inhibition is -18.1%.

For the molecule `O=C(CSc1nnc2ccc(-c3ccncc3)nn12)N1CCCCC1`, the inhibition was -7.7%. As to `Cc1ccc(NC(=O)C(=O)NCC2CCN(C(=O)c3cccc([N+](=O)[O-])c3)CC2)cc1`, the inhibition was -4.84%. For `COC(=O)c1cccc([N+](=O)[O-])c1CS(=O)(=O)c1ccc(C)cc1` the value was -5.68%; for `Cc1ccc(-n2c(C)cc(C(=O)CSc3nnc4ccccn34)c2C)cc1`, -7.8%. To `O=C(O)C(c1ccccc1)C1(O)CCCCC1` (centres undefined) belongs -7.32%; to `Cc1cccc(C)c1NC(=O)C(c1ccccc1)N1CC(=O)Nc2ccccc21` (centres undefined), 3.26%. As to `CC1(C)OC(=O)C(=CNC(CO)C(=O)O)C(=O)O1` (centres undefined), the inhibition was 2.5%. Turning to `CCC(CC)C(=O)N1CCN(c2cccc(C)c2C)CC1`, the inhibition is -4.04%.

Consider `COc1ccc(CN(C)Cc2nc3cc(OC)c(OC)cc3c(=O)[nH]2)c(OC)c1`, for which the inhibition is 1.93%. As for `CC(C)(C)NC(=O)NCc1ccco1`, the inhibition was 3.59%.

As to `O=C1NC(c2cccc(Cl)c2)Nc2ccccc21` (centres undefined), the inhibition is -2.98%. As for `Cc1ccc(C(=O)N/C(=C\c2ccco2)C(=O)N2CCSCC2)cc1C`, the inhibition was -18.1%. `CC/C(=N\NC(=S)NC(C)C)c1ccc(OC(F)F)cc1`: the inhibition is 10.1%. As to `COc1ccc(CC(=O)NCc2nnc(SCC(=O)Nc3nccs3)n2C)cc1`, the inhibition was -2.5%.

For `O=C(CCC1CCCN(C(=O)Cc2ccc(F)cc2)C1)N1CCN(c2ccccn2)CC1` (centres undefined), the inhibition is -6.3%. Turning to `CCOC(=O)c1ccc(NNC(C)=O)c([N+](=O)[O-])c1`, the inhibition is -2.98%. Consider `COC(=O)c1c(NC(=O)COC(=O)[C@@H](NS(=O)(=O)c2ccccc2)C(C)C)sc2c1CCC2`, for which the inhibition was -13.7%.

`Cc1onc(C(=O)NCc2ccc(F)cc2)c1[N+](=O)[O-]`: the inhibition is -2.07%. For `Cc1cc(Cl)ccc1OCCCC(=O)NCc1ccncc1` the value was 3.38%; for `O=C(NN=C1CCC(=NNC(=O)c2cccnc2)CC1)c1cccnc1`, -1.3%; for `Cc1ccc(SC(C)C(=O)NCc2ccc(F)cc2)cc1` (centres undefined), 4.64%.

Consider `COC(=O)c1c(NC(=O)CCCC(=O)O)sc2c1CCCCC2`, for which the inhibition was -10.9%.

Regarding `COC(=O)NNC(=O)C1CCC(C)CC1` (centres undefined), the inhibition is -0.712%. For `CCc1ccc(CNC(=O)CCc2nc(-c3cccs3)no2)cc1`, the inhibition was -2.08%. For `CC1CCN(S(=O)(=O)c2ccc(S(=O)(=O)NCc3cccnc3)cc2)CC1` the value was 0.223%. For the molecule `Cc1ccccc1C(=O)NNC(=O)CN1C(=O)c2ccccc2C1=O`, the inhibition is 0.726%.

On to `COCCCNc1nc2c(-c3cccc(C(F)(F)F)c3)nnn2c2ccccc12`, for which the inhibition was -3.92%.

Turning to `COC(C[C@H](O)CC(=O)COCc1ccccc1)OC`, the inhibition was -5.95%. As for `Brc1ccc(-c2noc(-c3ccccc3)n2)o1`, the inhibition is -6.63%. With `C[n+]1ccccc1C1CCCC/C1=N\Nc1ccc([N+](=O)[O-])cc1[N+](=O)[O-]` (centres undefined), the inhibition is -18.3%.

Turning to `COc1ccc(C(=O)NC2(C(F)(F)F)NC(=O)N(CCCc3ccccc3)C2=O)c(OC)c1OC` (centres undefined), the inhibition is -4.23%.

As for `COc1ccc(OC)c(NC(=O)N[C@H](Cc2ccccc2)C(=O)NN)c1`, the inhibition was -2.36%. With `Cc1ccc(N(C(=O)Cc2cccs2)C(C(=O)NCC2CCCO2)c2ccncc2)cc1` (centres undefined), the inhibition was -7.37%. Turning to `C/C(CC1CC(C)(C)OC1=O)=N/Nc1nc(-c2ccccc2)cs1` (centres undefined), the inhibition is -4.91%.

`Cc1ccc(Nc2nc(CSc3nnc(-c4ccncc4)n3-c3ccccc3C)cs2)cc1`: the inhibition was -6.74%. As to `CCOC(=O)C1CCN(CCC(=O)Nc2cccc(C)c2)CC1`, the inhibition is -3.14%.

As to `Cc1ccc(CSc2nc3[nH]ncc3c(=O)[nH]2)cc1`, the inhibition was -4.89%. In the case of `O=C(CN1C(=O)C2C3C=CC(C3)C2C1=O)NCCc1ccccc1Cl` (centres undefined), the inhibition was 57.8% (active). In the case of `COc1ccc(OCC(O)CNC(=O)Nc2ccc(Cl)cc2)cc1` (centres undefined), the inhibition is 2.73%. To `O=C(Nc1ccccc1)c1cc2ccccc2[nH]1` belongs -8.21%; to `Cc1cccc(NC(=S)N2CCC(O)CC2)c1C`, 5.41%. On to `Cc1ccc(-n2nc(N)c3c(=O)oc(N(C)C)nc32)cc1`, for which the inhibition is 0.228%. For `CCCSc1ncccc1C(=O)O` the value was -11%; for `Cc1ccc(S(=O)(=O)NC(=O)Nc2nc(-c3ccc(F)c(F)c3)cs2)cc1`, -8.79%; for `Cc1ccc(SC(=O)COc2ccc(C)c(C)c2)cc1`, 7.35%. For the molecule `CCN(/N=C/c1ccc(N(C)C)cc1)c1nc2ccccc2[nH]1`, the inhibition is -4.95%. For `Cc1nn(-c2ccccc2)c(=O)c2noc(C)c12` the value was -6.64%. For `COc1cc(/C=C2\SC(=S)N(Nc3ncc(C(F)(F)F)cc3Cl)C2=O)cc(OC)c1OC` the value was -3.09%. Turning to `COc1cc(NC(=O)COC(=O)c2cnc(C)cn2)c(C)cc1[N+](=O)[O-]`, the inhibition was -6.37%.
